Measurements as given in PubChem BioAssay (Tox21).
Values without a mark were called inactive. Records with an inconclusive call do not appear. Where a call stands in place of a potency, no number is given. Active and inactive are the calls of the source. Unless noted, calls come from the whole dose curve; as a rule, active = well fitted curve in the direction sought with a large enough effect in the repeat runs; inconclusive = weak or mixed curves; inactive = no such curve, though single readings can be large; an effect the other way counts as inactive or inconclusive.

How the values were obtained:
[1] = qHTS assay to identify small molecule antagonists of the estrogen related receptor (ERR) signaling pathway from Tox21 library - cell viability counter screen (AID 1224834); note: nearly all actives have a fitted effect of over 30% in size; note: potency is the fitted concentration of half-maximal effect
Procedure, shortened: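 Seeded ERR cells were rested 6 h at 37 C/5% CO2 before compounds, positive and negative controls or DMSO were added. Incubation continued for 17.5 h, and viability was then quantified by CellTiter-Fluor fluorescence.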

[2] = target: Luciferin 4-monooxygenase (Photinus pyralis) (UniProt P08659); test: qHTS assay to identify small molecule inhibitors of firefly luciferase (AID 1224835); note: series mostly up to about 120 µM; nearly all actives have a fitted effect of over 25% in size
Procedure, shortened: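 Quantitative HTS format; KM concentrations of both substrates. Purified P. pyralis FLuc activity quantified from luminescence images.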

[3] = qHTS assay to identify small molecule agonists of the constitutive androstane receptor (CAR) signaling pathway - cell viability counter screen (AID 1224836); note: nearly all actives have a fitted effect of over 45% in size; note: potency is the fitted concentration of half-maximal effect
Procedure, shortened: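 Compound titrations (15 concentrations) went onto HepG2-CYP2B6-hCAR cells 4 h after seeding, alongside PK11195 at a final 0.75 uM; a 23 h, 37 C/5% CO2 incubation preceded CellTiter-Fluor viability measurement.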

[4] = qHTS assay to identify small molecule antagonists of the constitutive androstane receptor (CAR) signaling pathway - cell viability counter screen (AID 1224837); note: nearly all actives have a fitted effect of over 45% in size; note: potency is the fitted concentration of half-maximal effect
Procedure, shortened: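 To flag cytotoxic false antagonists, HepG2 hCAR/CYP2B6-2.2kb cells were treated 23 hr with 15-concentration compound series and 50 nM CITCO at 37 C/5% CO2; CellTiter-Fluor fluorescence was the measured end point.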

[5] = target: Nuclear receptor subfamily 1 group I member 3 (Homo sapiens) (UniProt Q14994); test: qHTS assay to identify small molecule antagonists of the constitutive androstane receptor (CAR) signaling pathway (AID 1224838);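 note: HepG2 cells stably expressing hCAR with CYP2B6 luciferase reporter stimulated by CITCO; nearly all actives have a fitted effect of over 40% in size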; note: potency is the fitted concentration of half-maximal effect
Procedure, shortened: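 Human hepatoma HepG2 cells expressing hCAR and a CYP2B6 promoter (2.2 kb) luciferase construct; compound titration (15 points) with 50 nM CITCO final, 24 h at 37 C/5% CO2; luminescence via ONE-Glo after 30 min at room temperature.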

[6] = target: Nuclear receptor subfamily 1 group I member 3 (Homo sapiens) (UniProt Q14994); test: qHTS assay to identify small molecule agonists of the constitutive androstane receptor (CAR) signaling pathway (AID 1224839);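 note: HepG2 cells stably carrying human CAR and a CYP2B6 luciferase reporter; series mostly up to about 92 µM; nearly all actives have a fitted effect of over 15% in size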
Procedure, shortened: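 In this screen, CAR-driven CYP2B6 promoter activity is measured by luminescence in HepG2-CYP2B6-hCAR cells after 24 h with test compounds and 0.75 uM PK11195 (final concentration).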

[7] = qHTS assay to identify small molecule antagonists of the estrogen related receptor signaling pathway with the pleiotropic PPARgamma coactivator (PGC) from Tox21 10K library - cell viability counter screen (AID 1224840; active = well fitted cell-killing curve with a large enough effect in the repeat runs, not every such curve was filed as active; note: nearly all actives have a fitted effect of over 40% in size)
Procedure, shortened: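 Seeded PGC/ERR cells (2,000/well, 6 h, 37 C/5% CO2) get compound by pin tool; 17.5 h incubation at 37 C; CellTiter-Fluor added, 30 min, fluorescence measured.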

[8] = target: Thyrotropin receptor (Homo sapiens) (UniProt P16473); test: qHTS assay to identify small molecule agonists of the thyroid stimulating hormone receptor (TSHR) signaling pathway (AID 1224843; calls by dose curve; note: nearly all actives have a fitted effect of over 45% in size)
Procedure, shortened: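 Compounds are titrated over 15 concentrations, in triplicate, onto TSHR-HEK293 cells seeded at 800/well. Plates sit 30 min at room temperature before cAMP-d2 and anti-cAMP cryptate are added; signal is read after a further hour.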

[9] = qHTS assay to identify small molecule agonists of the hypoxia (HIF-1) signaling pathway - cell viability counter screen (AID 1224844; calls by dose curve; note: nearly all actives have a fitted effect of over 50% in size)
Procedure, shortened: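 HRE-bla ME-180; 0.5% dFBS; cpd 17 h, 37C, 5% CO2; CellTiter-Glo lum., 30 min RT, post-FRET read, same wells.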

[10] = qHTS assay to identify small molecule agonists of H2AX (AID 1224845; active = well fitted activation curve with a large enough effect in the signal ratio in the repeat runs, not every such curve was filed as active; the % refers to the signal ratio)
Procedure, shortened: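 Wild-type CHO-K1 cells plated overnight, then exposed 3 hr at 37C to compounds at 15 concentrations (0.76% DMSO). Lysed, then HTRF anti-pH2AX(S139)-cryptate/anti-H2AX-d2 detection after 24 hr at room temperature; emissions 665 and 620 nm.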

[11] = qHTS assay to identify small molecule agonists of the hypoxia (HIF-1) signaling pathway (AID 1224846; active = well fitted activation curve with a large enough effect in the signal ratio in the repeat runs, not every such curve was filed as active; the % refers to the signal ratio)
Procedure, shortened: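 Reporter induction in HRE-bla ME-180 cells is taken as agonism: cells sit 5 hrs after plating, receive compounds or DMSO only, incubate 17 hrs at 37C under 5% CO2, and are loaded with CCF4-AM for beta-lactamase FRET measurement.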

[12] = qHTS assay to identify small molecule agonists of H2AX - cell viability counter screen (AID 1224847; calls by dose curve; note: nearly all actives have a fitted effect of over 30% in size; note: potency is the fitted concentration of half-maximal effect)
Procedure, shortened: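 Read-out: CellTiter-Glo luminescence, 30 min RT. Cells: wild-type CHO-K1, 1000/well, 10% FBS, plated overnight at 37C. Treatment: 15 concentrations, 3 hr, 37C, 0.76% DMSO.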

[13] = qHTS RealTime-Glo MT Cell Viability Assay in HepG2 cells - 24 hour (AID 1224867); note: nearly all actives have a fitted effect of over 50% in size
Procedure, shortened: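 Cell number in HepG2 cultures estimated from NanoLuc luminescence generated by metabolic reduction of a prosubstrate by living cells. The homogeneous, nonlytic format allowed repeated reads at 0, 8, 16, 24, 32 and 40 h of compound exposure.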

[14] = qHTS RealTime-Glo MT Cell Viability Assay in HEK293 cells - 32 hour (AID 1224868); note: top concentration of the series differs between compounds; nearly all actives have a fitted effect of over 50% in size
Procedure, shortened: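 Homogeneous bioluminescent viability format in HEK293 cells (600 cells/well). Following 5 h at 37 C/5% CO2, 23 nL compound was pintooled; the signal was measured repeatedly during 40 h incubation.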

[15] = A CellTox Green Cytotoxicity Assay to monitor cytotoxicity in HEK293 cells - 0 hour (AID 1224869); note: nearly all actives have a fitted effect of over 50% in size
Procedure, shortened: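 Tox21 screen in HEK293: membrane-impermeant cyanine dye fluoresces on binding dead-cell DNA; compound pinned 5 h post-seeding, plates held at 37 C, signal read repeatedly through 40 h.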

[16] = qHTS RealTime-Glo MT Cell Viability Assay in HepG2 cells - 40 hour (AID 1224870); note: nearly all actives have a fitted effect of over 50% in size
Procedure, shortened: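 HepG2 cells mixed with RealTime-Glo MT reagents (NanoLuc plus cell-permeant prosubstrate) were seeded at 600 cells/well, incubated 5 h at 37 C/5% CO2, then pinned with compounds in DMSO; nonlytic luminescence tracked viability during 40 h treatment.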

Sequence of Nuclear receptor subfamily 1 group I member 3 (Homo sapiens) (Q14994 whole entry, looked up): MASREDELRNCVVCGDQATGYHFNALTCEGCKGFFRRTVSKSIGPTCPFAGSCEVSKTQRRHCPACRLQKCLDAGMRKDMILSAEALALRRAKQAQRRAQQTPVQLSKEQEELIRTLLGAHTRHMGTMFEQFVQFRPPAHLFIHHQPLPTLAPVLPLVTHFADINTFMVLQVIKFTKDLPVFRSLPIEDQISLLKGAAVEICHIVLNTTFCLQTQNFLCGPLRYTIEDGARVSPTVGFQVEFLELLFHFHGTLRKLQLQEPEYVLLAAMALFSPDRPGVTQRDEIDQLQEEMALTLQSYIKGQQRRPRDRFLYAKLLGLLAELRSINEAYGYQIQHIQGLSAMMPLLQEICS
Sequence of Thyrotropin receptor (Homo sapiens) (P16473 whole entry, looked up): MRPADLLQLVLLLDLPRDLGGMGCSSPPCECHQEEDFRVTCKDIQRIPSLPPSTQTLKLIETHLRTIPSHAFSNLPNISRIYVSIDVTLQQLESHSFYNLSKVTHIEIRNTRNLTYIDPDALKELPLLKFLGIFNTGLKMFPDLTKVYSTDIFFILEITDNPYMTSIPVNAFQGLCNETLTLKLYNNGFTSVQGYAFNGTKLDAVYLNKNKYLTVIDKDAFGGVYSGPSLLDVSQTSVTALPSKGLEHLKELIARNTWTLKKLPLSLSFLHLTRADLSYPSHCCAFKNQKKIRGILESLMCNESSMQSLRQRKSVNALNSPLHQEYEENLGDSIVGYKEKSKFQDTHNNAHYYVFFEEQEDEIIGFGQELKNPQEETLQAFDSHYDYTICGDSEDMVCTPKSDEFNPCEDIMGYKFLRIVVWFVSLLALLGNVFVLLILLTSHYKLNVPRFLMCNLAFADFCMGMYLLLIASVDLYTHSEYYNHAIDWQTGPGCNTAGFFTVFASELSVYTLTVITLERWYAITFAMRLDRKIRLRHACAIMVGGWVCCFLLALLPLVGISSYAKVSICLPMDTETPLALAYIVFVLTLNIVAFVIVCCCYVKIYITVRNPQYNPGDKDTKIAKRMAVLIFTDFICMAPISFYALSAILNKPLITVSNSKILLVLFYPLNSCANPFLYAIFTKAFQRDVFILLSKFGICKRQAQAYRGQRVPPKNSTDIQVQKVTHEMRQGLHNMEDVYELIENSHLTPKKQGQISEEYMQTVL
Sequence of Luciferin 4-monooxygenase (Photinus pyralis) (P08659 whole entry, looked up): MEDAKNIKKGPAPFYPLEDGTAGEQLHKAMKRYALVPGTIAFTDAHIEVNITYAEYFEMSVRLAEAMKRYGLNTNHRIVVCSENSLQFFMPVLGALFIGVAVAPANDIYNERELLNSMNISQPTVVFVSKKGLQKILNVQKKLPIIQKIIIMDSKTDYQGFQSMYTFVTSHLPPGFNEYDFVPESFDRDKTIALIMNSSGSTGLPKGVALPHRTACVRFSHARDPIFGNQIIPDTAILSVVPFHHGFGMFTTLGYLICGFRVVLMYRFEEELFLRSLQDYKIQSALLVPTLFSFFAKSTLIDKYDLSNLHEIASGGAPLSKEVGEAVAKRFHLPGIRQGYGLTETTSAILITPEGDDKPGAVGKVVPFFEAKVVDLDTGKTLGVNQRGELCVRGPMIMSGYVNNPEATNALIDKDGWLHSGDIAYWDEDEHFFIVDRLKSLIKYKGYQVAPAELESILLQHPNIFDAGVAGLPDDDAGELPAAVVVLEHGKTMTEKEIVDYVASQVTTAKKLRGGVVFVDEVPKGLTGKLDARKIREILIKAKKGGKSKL

SMILES | Potency [1] | Potency [2] | Potency [3] | Potency [4] | Potency [5] | Potency [6] | Potency [7] | Potency [8] | Potency [9] | Potency [10] | outcome [11] | Potency [12] | Potency [13] | Potency [14] | Potency [15] | Potency [16]
O=C(O)c1ccc(CO)o1 | inactive | inactive | inactive | inactive | inactive | inactive | inactive | inactive | inactive | inactive | inactive | inactive | inactive | inactive | inactive | inactive
CCCCOC(=O)CCS | inactive | inactive | inactive | inactive | 24.3 µM (active) | inactive | inactive | inactive | inactive | inactive | inactive | inactive | inactive | inactive | inactive | inactive
Cc1ccc(S)cc1 | inactive | inactive | inactive | inactive | inactive | inactive | inactive | inactive | inactive |  | inactive | inactive | inactive |  |  | inactive
CN1CCCN=C1/C=C/c1cccs1 | inactive | inactive | inactive | inactive | inactive | inactive | inactive | inactive | inactive | inactive |  | inactive | inactive | inactive | inactive | inactive
O=C(N/N=C/c1ccc([N+](=O)[O-])o1)c1ccc(O)cc1 | 13.3 µM (active) | inactive | 9.44 µM (active) | 8.41 µM (active) | 8.41 µM (active) | inactive | inactive |  | inactive |  |  | inactive |  |  | inactive | 
Cc1cc(O)c(C(C)C)cc1Cl | inactive | inactive | inactive | inactive | inactive | inactive | inactive | inactive | inactive | inactive |  | 89.8 µM (active) | inactive | inactive | inactive | inactive
CCCOCCOCCO | inactive | inactive | inactive | inactive | inactive | inactive | inactive | inactive | inactive | inactive | inactive | inactive | inactive | inactive | inactive | inactive
CCn1nc(C)c2c1C(=O)NCC(c1ccc(O)cc1)=N2 | inactive | inactive | inactive | inactive | inactive | inactive | inactive | inactive | inactive | inactive |  |  | inactive |  | inactive | inactive
CCCCCCCC/C=C\CCCCCCCC(=O)OC(CO)CO | inactive | inactive | inactive | inactive | inactive | inactive | inactive |  | inactive | inactive | inactive | inactive | inactive | inactive | inactive | inactive
